Data on 16 compounds can be found in PubChem BioAssay.

Assay [1] has as its system XIP peptide (Xip251-270) binding. Kind of assay: small-molecule binders of XIP peptide, primary screen, biochemical, small-molecule microarray, fluorescence 635/667 nm, 0.1 µg/mL protein (AID 1182). The note with it: fluorescent protein binding, 635 nm, higher = more signal, called active from +8 up or from −8 down.
Another assay relates to XIP peptide (Xip251-270). Kind of assay: small-molecule binders of XIP peptide, primary screen, biochemical, small-molecule microarray, fluorescence 635/667 nm, 0.5 µg/mL protein (AID 1183). The note with it: small-molecule microarray binding, fluorescence 635 nm; higher = more signal.
Assay [2] can be described thus: Plasmodium falciparum growth inhibition, primary screen, strain 3D7, DAPI fluorescence, 100 nL (AID 1184).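 Also: parasites grown inside human red blood cells in medium with human serum.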 The conditions noted are these: P. falciparum 3D7 growth, 3 d, higher = more signal.
In assay [3] the target is Homeobox protein Hox-A13 (Mus musculus) (UniProt Q62424). In words: inhibitors of HoxA13-DNA binding, primary screen, biochemical, fluorescence polarization, labeled oligonucleotide (AID 1185). The note with it: 15 min, higher = more signal, called active from +8 up or from −8 down. In general terms: In fluorescence polarisation assays a small probe gives low polarisation when free and higher when bound to something large.
Sequence of Homeobox protein Hox-A13 (Mus musculus) (Q62424 whole entry, looked up): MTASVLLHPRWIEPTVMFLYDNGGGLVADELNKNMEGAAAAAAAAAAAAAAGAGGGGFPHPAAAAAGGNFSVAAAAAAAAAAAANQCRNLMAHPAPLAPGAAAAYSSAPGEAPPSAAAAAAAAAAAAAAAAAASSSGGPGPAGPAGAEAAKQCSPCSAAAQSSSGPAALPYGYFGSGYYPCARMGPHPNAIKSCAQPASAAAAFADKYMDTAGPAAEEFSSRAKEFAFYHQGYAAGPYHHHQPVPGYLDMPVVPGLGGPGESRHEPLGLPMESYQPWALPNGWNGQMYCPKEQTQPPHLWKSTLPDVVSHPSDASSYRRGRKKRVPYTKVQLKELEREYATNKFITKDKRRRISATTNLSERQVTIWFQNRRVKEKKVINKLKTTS

The nature of assay [4]: inhibitors of hydroxyurea-induced Chk1 phosphorylation, primary screen, imaging, HeLa, phospho-Chk1 antibody, percent positive cells (AID 1186). The conditions noted are these: hydroxyurea-induced phospho-Chk1 immunofluorescence imaging, higher = more signal.
Assay [5] can be described thus: inhibitors of hydroxyurea-induced Chk1 phosphorylation, primary screen, imaging, HeLa, phospho-Chk1 nuclear intensity (AID 1187). The note with it: hydroxyurea-induced phospho-Chk1 immunofluorescence imaging, higher = more signal.

Activity calls are given as the source filed them. Unless noted, no rule for the calls is given here.

As for `COCCCNC(=O)[C@@]1(Cc2ccccc2)N=C(c2ccc(OCCCO)cc2)O[C@H]1c1ccccc1`, the values for the composite z-score (in assay [1]; with XIP peptide (Xip251-270)) were 0.111 (inactive) and 0.752, respectively. Also, the z-score was -2 in assay [2], -5.35 (inactive) in assay [3], 0.129 (inactive) in assay [4] and 0.221 (inactive) in assay [5].
`CC(CO)N1C(=O)[C@@H]2C3C(=O)OCCC/C=C\[C@H]3OC23C=CCN(c2ccc4ccccc4c2)C(=O)[C@@H]13` (stereo partly specified): the results for the composite z-score (in assay [1]; in the assay on XIP peptide (Xip251-270)) were 0.372 (inactive) and 0.0016, respectively. In addition, the z-score in assay [2] was 0.252; in assay [3], -3.77 (inactive); in assay [4], -0.663 (inactive); in assay [5] it was -0.182 (inactive).
On to `COCCOC(=O)N1C(=O)[C@@]2(c3cc(C#Cc4ccc(OC)cc4)ccc31)[C@H](c1ccccc1OCCO)N1[C@H](c3ccccc3)[C@H](c3ccccc3)OC(=O)[C@H]1[C@@H]2C(=O)N1CCN(c2ncccn2)CC1`, for which the composite z-score is -0.349 (inactive) in assay [1] and 0.59 in the assay with XIP peptide (Xip251-270). Besides, the z-score in assay [2] is -1.86; in assay [3], 0.484 (inactive); in assay [4], 0.0768 (inactive); in assay [5], 0.273 (inactive).
With `O=C(c1ccccc1)N1Cc2ccccc2[C@@H]2OC(c3ccc(OCCCO)cc3)=N[C@]2(Cc2ccccc2)C1=O`, the composite z-score was 1.67 (inactive) in assay [1] and 0.576 in the assay on XIP peptide (Xip251-270). Besides, the z-score in assay [2] was -2.2; in assay [3], 1.01 (inactive); in assay [4], 0.103 (inactive); in assay [5], -0.3 (inactive).
For the compound `O=C1OCCC/C=C\[C@H]2OC34C=CCN(Cn5nnc6ccccc65)C(=O)[C@H]3N(CCO)C(=O)[C@@H]4C12` (stereo partly specified), the figures for the composite z-score (in assay [1]; with XIP peptide (Xip251-270)) were -0.0143 (inactive) and 0.96, respectively. Also, the z-score in assay [2] is -1.18; in assay [3], -4.72 (inactive); in assay [4] it was 0.0428 (inactive); in assay [5], 0.371 (inactive).
As for `COCCCN1C(=O)[C@@]2(Cc3ccccc31)c1ccccc1C(=O)N(Cc1ccccc1C(F)(F)F)[C@H]2c1ccc(CO)cc1`, the values for the composite z-score (in assay [1]; with XIP peptide (Xip251-270)) were -0.219 (inactive) and 0.55, respectively. The z-score in assay [2] was -0.698; in assay [3], -0.825 (inactive); in assay [4], 0.25 (inactive); in assay [5], 0.49 (inactive).
For `C=CC[C@@]1(C(=O)NCc2ccccc2)N=C(c2ccc(OCCCO)cc2)O[C@@H]1c1ccccc1N=[N+]=[N-]`, the composite z-score in assay [1] was 0.0885 (inactive); with XIP peptide (Xip251-270) it was 0.764. Also, the z-score in assay [2] was -1.92; in assay [3] it was -1.72 (inactive); in assay [4] it was -0.334 (inactive); in assay [5], -0.183 (inactive).
With `O=C(O)[C@@]1(CCS(=O)(=O)c2ccccc2)COC(c2ccc(OCCCO)cc2)=N1`, the composite z-score in assay [1] is -0.0596 (inactive); with XIP peptide (Xip251-270) it was -0.271. The z-score is 0.917 in assay [2], -2.82 (inactive) in assay [3], -0.333 (inactive) in assay [4] and -0.52 (inactive) in assay [5].
As for `O=C1O[C@H](c2ccccc2)[C@H](c2ccccc2)N2[C@H]1[C@@H](C(=O)NC[C@H](O)c1ccccc1)[C@]1(C(=O)Nc3ccccc31)[C@H]2c1ccc(OCCO)cc1`, the composite z-score in assay [1] was 0.674 (inactive); in the assay on XIP peptide (Xip251-270) it was 0.809. In addition, the z-score in assay [2] was 0.249; in assay [3], -5.01 (inactive); in assay [4], -0.0282 (inactive); in assay [5], 0.177 (inactive).
`CCOC(=O)C1=CCC(c2ccc(C)cc2)N(S(=O)(=O)c2ccc(C)cc2)C1` (stereo unspecified): the figures for the composite z-score (in assay [1]; in the assay with XIP peptide (Xip251-270)) were 0.34 (inactive) and 0.46, respectively. Further, the z-score is -1.65 in assay [2], -2.32 (inactive) in assay [3], 0.283 (inactive) in assay [4] and 0.449 (inactive) in assay [5].
For `C=CCN(Cc1ccccc1)C(=O)C(c1cccs1)N(CCOCCO)C(=O)/C=C\C(=O)O` (stereo unspecified), the composite z-score was -0.467 (inactive) in assay [1] and -0.573 with XIP peptide (Xip251-270). The z-score in assay [2] was -0.205; in assay [3], -1.25 (inactive); in assay [4], -1.41 (inactive); in assay [5], -0.806 (inactive).
With `COc1ccc(C(=O)Nc2ccc(CN3C(=O)[C@@]4(O[C@@H](CCn5cc([C@H](O)c6ccccc6)nn5)[C@H]([Si](C)(C)c5ccc(OC)cc5)[C@H]4C)c4ccccc43)cc2)cc1`, the results for the composite z-score (in assay [1]; in the assay on XIP peptide (Xip251-270)) were 0.0679 (inactive) and 0.216, respectively. For the same compound, the z-score in assay [2] was -2.3; in assay [3], 0.568 (inactive); in assay [4] it was -0.0665 (inactive); in assay [5] it was -0.348 (inactive).
For the compound `CN1C(=O)C2C=CC(C(O)Cc3ccccc3)N(Nc3ccccc3)C2C1=O` (stereo unspecified), the composite z-score is -0.0041 (inactive) in assay [1] and 0.508 with XIP peptide (Xip251-270). Besides, the z-score in assay [2] was 0.538; in assay [3] it was -4.51 (inactive); in assay [4] it was -0.444 (inactive); in assay [5], -0.889 (inactive).
For the compound `CC(C)N1C(=O)c2ccccc2[C@](C)(C(=O)NCc2ccccc2)[C@@H]1c1ccc(CO)cc1`, the composite z-score in assay [1] is -0.534 (inactive); in the assay with XIP peptide (Xip251-270) it was 0.48. Also, the z-score was -0.771 in assay [2], -1.51 (inactive) in assay [3], 0.0268 (inactive) in assay [4] and 0.0578 (inactive) in assay [5].
Regarding `C=C(COC)/C(=C/C[C@@H](OC(C)=O)c1ccc(OCCO)cc1)c1cc(C(=O)OC)ccc1OC`, the composite z-score in assay [1] was 2.57 (inactive); with XIP peptide (Xip251-270), 0.762. Also, the z-score in assay [2] is -3.06; in assay [3], -4.45 (inactive); in assay [4] it was -0.307 (inactive); in assay [5], -0.333 (inactive).
On to `C=CCOC(=O)[C@H]1[C@@H]2C(=O)O[C@@H](c3ccccc3)[C@@H](c3ccccc3)N2[C@@H](c2ccc(OCCOC(=O)[C@@H]3C[C@@H]4C(=O)N5CCC[C@H]5C(=O)N4[C@@H]3c3cccc(OCCO)c3)cc2)[C@]12C(=O)Nc1ccccc12`, for which the results for the composite z-score (in assay [1]; in the assay with XIP peptide (Xip251-270)) were 1.48 (inactive) and 0.846, respectively. Besides, the z-score is -1.71 in assay [2], -0.113 (inactive) in assay [3], -0.934 (inactive) in assay [4] and -0.0548 (inactive) in assay [5].
